Tests used:
[1] = target: T1, Tyrosine-protein kinase Tec (Homo sapiens) (UniProt P42680); settings: at 1 µM
T1 sequence (whole entry): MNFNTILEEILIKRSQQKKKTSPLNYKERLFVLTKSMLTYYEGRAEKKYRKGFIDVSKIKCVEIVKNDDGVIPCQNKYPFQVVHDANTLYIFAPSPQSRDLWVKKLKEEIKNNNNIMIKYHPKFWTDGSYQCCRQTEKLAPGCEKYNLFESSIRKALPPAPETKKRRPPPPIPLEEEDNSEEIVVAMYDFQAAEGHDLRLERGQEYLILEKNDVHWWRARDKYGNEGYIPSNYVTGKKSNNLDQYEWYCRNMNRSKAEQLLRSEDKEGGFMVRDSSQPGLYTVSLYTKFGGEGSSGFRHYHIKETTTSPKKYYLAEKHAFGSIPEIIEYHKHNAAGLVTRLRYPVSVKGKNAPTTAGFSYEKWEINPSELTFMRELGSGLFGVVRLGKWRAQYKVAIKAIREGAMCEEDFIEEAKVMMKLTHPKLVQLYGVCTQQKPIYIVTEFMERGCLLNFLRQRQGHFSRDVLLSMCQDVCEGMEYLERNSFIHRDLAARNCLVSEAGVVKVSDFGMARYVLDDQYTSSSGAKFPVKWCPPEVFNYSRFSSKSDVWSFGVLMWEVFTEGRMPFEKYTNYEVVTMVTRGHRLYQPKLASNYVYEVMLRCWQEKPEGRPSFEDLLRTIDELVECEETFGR

[2] = target: BDNF/NT-3 growth factors receptor (Homo sapiens) (UniProt Q16620); settings: at 10 µM
[3] = target: T2, Tyrosine-protein kinase TXK (Homo sapiens) (UniProt P42681); settings: at 1 µM
T2 sequence (whole entry): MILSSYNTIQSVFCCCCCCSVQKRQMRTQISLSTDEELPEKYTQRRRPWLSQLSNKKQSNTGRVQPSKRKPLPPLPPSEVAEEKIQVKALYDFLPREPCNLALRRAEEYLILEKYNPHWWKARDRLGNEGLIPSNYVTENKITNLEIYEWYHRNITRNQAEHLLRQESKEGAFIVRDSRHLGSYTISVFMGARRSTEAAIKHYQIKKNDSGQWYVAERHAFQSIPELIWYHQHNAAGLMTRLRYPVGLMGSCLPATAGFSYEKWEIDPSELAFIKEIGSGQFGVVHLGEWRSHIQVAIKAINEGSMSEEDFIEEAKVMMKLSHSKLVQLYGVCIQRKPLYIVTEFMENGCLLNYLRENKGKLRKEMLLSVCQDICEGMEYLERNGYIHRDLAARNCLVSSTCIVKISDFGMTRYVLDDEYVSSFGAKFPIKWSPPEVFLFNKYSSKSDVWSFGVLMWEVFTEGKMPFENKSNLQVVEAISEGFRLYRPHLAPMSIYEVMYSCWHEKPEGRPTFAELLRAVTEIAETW

[4] = target: T2, Tyrosine-protein kinase TXK (Homo sapiens); settings: at 10 µM
[5] = target: Angiopoietin-1 receptor (Homo sapiens) (UniProt Q02763); settings: at 1 µM
[6] = target: Angiopoietin-1 receptor (Homo sapiens) (UniProt Q02763); settings: at 10 µM
[7] = target: High affinity nerve growth factor receptor (Homo sapiens) (UniProt P04629); settings: at 1 µM
[8] = target: High affinity nerve growth factor receptor (Homo sapiens) (UniProt P04629); settings: at 10 µM
[9] = target: BDNF/NT-3 growth factors receptor (Homo sapiens) (UniProt Q16620); settings: at 1 µM
[10] = target: T1, Tyrosine-protein kinase Tec (Homo sapiens); settings: at 10 µM
[11] = target: T3, Testis-specific serine/threonine-protein kinase 1 (Homo sapiens) (UniProt Q9BXA7); settings: at 10 µM
T3 sequence (whole entry): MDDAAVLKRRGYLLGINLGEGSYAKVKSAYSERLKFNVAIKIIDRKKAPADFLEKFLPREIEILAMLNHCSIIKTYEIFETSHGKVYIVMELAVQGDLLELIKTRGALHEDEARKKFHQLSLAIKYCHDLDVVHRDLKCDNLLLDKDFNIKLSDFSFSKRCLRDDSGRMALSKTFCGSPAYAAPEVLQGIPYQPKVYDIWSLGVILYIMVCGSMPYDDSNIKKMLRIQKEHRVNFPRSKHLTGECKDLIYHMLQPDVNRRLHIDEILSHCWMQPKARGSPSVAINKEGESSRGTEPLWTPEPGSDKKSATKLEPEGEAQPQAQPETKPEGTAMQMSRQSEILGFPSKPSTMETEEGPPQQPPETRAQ

[12] = target: T4, Testis-specific serine/threonine-protein kinase 2 (Homo sapiens) (UniProt Q96PF2); settings: at 10 µM
T4 sequence (whole entry): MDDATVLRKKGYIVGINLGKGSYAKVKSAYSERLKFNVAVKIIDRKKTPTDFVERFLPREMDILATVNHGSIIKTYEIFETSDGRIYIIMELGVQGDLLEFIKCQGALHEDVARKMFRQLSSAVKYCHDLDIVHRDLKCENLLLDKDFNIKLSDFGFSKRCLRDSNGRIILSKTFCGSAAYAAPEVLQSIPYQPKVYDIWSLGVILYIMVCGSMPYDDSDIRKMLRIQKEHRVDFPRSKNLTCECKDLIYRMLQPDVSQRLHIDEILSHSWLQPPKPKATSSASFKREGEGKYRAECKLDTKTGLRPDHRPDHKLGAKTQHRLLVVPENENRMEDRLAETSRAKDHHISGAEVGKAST

[13] = target: T5, Serine/threonine-protein kinase ULK2 (Homo sapiens) (UniProt Q8IYT8); settings: at 1 µM
T5 sequence (whole entry): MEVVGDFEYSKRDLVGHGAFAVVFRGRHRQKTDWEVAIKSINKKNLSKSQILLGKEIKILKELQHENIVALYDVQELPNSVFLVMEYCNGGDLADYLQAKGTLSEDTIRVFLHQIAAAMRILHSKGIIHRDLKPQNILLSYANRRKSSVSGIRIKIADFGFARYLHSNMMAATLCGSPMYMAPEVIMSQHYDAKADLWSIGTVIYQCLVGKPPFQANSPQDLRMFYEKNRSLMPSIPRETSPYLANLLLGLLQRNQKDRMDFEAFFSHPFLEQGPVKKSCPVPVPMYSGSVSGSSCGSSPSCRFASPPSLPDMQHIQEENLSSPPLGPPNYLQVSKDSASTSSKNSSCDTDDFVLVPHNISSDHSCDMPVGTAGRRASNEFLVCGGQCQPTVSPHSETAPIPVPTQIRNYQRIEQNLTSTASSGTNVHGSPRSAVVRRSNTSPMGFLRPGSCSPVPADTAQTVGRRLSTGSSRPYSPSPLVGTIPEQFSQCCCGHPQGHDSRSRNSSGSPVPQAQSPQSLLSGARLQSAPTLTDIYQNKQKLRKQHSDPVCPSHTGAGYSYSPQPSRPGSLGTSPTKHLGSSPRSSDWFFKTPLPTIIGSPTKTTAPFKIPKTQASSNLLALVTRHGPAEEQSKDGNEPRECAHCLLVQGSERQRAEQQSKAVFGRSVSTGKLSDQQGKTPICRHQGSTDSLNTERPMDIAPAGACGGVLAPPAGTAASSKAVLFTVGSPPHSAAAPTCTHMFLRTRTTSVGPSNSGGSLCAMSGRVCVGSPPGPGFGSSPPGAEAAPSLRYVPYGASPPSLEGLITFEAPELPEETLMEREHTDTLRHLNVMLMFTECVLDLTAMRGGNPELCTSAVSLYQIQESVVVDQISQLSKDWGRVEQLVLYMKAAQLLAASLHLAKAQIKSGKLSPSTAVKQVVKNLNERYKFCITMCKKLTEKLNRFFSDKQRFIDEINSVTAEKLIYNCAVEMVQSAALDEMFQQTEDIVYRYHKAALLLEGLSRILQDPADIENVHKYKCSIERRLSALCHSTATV

[14] = target: T5, Serine/threonine-protein kinase ULK2 (Homo sapiens); settings: at 10 µM
[15] = target: T6, Serine/threonine-protein kinase ULK3 (Homo sapiens) (UniProt Q6PHR2); settings: at 1 µM
T6 sequence (whole entry): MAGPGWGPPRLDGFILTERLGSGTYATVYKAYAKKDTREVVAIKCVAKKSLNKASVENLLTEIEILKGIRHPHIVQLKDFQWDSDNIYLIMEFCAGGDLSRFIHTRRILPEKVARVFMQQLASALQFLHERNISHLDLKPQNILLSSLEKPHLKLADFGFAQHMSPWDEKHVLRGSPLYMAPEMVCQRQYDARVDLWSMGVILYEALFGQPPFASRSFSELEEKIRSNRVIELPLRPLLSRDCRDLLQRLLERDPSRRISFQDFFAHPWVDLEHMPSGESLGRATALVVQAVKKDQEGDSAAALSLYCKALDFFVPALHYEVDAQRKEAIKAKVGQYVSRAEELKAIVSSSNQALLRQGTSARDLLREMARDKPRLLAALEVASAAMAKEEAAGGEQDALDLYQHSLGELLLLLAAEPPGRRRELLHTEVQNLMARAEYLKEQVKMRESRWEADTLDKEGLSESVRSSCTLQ

[16] = target: T6, Serine/threonine-protein kinase ULK3 (Homo sapiens); settings: at 10 µM
[17] = target: Serine/threonine-protein kinase VRK2 (Homo sapiens) (UniProt Q86Y07); settings: at 1 µM
[18] = target: Serine/threonine-protein kinase VRK2 (Homo sapiens) (UniProt Q86Y07); settings: at 10 µM
[19] = target: Serine/threonine-protein kinase WNK2 (Homo sapiens) (UniProt Q9Y3S1); settings: at 1 µM;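 note: residual WNK2 kinase activity expressed as percent of uninhibited control, assayed in MOPS buffer at pH 7.0 containing EDTA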
[20] = target: T3, Testis-specific serine/threonine-protein kinase 1 (Homo sapiens); settings: at 1 µM

Chain of Angiopoietin-1 receptor (Homo sapiens) (Q02763 whole entry): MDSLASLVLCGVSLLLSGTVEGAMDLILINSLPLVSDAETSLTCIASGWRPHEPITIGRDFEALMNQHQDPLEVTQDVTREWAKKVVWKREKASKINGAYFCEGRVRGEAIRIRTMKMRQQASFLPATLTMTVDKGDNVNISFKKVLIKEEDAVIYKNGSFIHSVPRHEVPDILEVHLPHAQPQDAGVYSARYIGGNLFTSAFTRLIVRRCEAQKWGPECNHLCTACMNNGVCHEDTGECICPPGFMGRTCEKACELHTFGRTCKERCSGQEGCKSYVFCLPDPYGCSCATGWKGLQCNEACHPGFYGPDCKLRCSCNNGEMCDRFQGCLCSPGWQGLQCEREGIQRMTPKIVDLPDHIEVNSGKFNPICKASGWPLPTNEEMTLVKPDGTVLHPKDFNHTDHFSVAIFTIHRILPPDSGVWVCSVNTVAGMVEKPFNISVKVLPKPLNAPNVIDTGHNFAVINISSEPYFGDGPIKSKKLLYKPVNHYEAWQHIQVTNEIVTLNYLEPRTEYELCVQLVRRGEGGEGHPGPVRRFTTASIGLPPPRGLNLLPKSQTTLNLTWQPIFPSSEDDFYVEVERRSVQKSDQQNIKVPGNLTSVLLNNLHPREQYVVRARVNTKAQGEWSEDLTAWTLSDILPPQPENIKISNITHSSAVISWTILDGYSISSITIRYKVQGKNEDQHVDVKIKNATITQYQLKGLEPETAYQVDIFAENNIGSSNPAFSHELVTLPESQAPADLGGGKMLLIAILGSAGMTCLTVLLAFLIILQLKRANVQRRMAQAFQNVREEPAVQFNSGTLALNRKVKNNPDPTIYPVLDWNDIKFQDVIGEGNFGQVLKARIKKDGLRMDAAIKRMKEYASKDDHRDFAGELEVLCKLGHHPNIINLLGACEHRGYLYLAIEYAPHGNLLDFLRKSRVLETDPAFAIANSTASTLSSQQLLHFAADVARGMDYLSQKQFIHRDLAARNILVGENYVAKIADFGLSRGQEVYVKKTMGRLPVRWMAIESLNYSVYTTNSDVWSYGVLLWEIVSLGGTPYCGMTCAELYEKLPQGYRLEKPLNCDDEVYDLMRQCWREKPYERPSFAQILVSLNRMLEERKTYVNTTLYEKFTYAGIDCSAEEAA
Chain of BDNF/NT-3 growth factors receptor (Homo sapiens) (Q16620 32-822 limits assumed): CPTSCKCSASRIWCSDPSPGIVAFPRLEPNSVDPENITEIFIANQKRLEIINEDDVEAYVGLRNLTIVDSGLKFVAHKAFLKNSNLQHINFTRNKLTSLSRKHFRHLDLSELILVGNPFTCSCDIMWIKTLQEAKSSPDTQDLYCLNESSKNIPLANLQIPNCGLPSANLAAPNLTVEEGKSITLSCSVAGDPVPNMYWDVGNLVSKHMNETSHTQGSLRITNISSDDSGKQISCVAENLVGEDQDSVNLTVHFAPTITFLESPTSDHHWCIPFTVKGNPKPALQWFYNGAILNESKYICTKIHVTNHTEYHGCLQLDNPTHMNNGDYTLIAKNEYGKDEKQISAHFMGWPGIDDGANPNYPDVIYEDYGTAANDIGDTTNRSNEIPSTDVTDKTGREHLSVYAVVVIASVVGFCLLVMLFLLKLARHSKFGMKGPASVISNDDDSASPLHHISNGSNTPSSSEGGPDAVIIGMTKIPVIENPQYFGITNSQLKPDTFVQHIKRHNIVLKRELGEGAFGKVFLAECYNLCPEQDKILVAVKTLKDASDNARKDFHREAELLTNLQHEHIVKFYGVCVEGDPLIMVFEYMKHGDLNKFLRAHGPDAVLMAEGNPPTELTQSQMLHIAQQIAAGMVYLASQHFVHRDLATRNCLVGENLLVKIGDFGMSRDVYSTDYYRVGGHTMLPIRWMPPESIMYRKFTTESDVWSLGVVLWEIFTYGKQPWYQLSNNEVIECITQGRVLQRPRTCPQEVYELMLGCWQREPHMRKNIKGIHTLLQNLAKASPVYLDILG
Chain of Serine/threonine-protein kinase WNK2 (Homo sapiens) (Q9Y3S1 whole entry): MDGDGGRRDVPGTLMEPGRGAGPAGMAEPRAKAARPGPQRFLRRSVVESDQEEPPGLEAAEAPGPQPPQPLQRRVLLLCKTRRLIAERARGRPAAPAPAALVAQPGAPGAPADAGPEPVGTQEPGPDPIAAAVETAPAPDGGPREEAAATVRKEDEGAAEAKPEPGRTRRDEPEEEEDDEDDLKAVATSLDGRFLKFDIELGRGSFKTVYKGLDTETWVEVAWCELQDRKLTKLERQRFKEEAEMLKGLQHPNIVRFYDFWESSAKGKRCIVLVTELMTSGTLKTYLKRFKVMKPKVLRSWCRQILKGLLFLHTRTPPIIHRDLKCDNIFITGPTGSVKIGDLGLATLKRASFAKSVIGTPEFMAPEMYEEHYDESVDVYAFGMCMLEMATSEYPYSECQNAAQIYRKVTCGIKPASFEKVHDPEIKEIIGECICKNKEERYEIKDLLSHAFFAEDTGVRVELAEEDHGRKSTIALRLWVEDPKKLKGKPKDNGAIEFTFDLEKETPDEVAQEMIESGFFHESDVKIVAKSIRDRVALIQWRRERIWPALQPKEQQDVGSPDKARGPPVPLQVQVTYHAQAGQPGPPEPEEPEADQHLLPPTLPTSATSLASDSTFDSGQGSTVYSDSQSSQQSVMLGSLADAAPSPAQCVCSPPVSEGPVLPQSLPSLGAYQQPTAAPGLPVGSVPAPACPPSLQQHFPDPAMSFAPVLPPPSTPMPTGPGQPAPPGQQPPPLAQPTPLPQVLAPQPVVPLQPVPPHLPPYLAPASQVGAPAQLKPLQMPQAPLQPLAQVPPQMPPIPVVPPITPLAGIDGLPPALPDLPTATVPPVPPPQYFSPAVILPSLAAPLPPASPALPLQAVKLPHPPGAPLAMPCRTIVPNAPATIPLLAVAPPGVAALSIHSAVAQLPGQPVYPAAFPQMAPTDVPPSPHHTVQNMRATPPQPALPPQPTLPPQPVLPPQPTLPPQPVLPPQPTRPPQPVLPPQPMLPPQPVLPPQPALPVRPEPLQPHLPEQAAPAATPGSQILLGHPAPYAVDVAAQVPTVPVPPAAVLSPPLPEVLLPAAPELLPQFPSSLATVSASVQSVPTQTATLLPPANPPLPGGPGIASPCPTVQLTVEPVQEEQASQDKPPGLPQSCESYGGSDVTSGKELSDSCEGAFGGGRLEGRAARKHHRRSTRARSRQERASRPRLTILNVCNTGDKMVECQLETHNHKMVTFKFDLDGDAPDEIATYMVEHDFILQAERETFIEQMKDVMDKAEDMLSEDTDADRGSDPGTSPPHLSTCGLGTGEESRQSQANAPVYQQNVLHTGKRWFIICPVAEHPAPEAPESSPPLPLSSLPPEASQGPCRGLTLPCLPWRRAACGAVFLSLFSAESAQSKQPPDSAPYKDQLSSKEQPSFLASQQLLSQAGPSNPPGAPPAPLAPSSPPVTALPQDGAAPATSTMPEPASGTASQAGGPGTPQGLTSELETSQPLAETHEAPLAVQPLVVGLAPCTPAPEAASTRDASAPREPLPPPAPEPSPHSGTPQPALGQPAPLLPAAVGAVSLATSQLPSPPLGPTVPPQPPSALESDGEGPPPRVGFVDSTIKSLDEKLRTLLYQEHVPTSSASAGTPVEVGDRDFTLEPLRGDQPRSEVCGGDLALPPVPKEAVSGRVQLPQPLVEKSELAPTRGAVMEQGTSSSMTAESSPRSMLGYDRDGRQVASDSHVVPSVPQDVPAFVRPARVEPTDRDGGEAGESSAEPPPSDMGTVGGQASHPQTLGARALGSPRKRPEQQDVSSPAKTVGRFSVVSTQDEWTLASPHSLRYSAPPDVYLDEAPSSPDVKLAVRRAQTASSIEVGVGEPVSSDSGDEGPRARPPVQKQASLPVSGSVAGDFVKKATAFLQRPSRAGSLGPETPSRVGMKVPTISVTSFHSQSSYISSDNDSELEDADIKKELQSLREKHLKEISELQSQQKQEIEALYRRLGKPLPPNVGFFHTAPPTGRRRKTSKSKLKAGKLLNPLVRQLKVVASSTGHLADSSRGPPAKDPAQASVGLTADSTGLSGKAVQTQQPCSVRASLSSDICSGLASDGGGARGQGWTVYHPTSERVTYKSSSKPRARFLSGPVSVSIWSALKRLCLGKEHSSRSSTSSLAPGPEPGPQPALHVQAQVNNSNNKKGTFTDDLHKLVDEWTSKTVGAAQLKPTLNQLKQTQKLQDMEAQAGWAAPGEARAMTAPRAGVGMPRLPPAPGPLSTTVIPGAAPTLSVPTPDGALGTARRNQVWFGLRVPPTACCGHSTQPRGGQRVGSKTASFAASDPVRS
Chain of High affinity nerve growth factor receptor (Homo sapiens) (P04629 33-796 limits assumed): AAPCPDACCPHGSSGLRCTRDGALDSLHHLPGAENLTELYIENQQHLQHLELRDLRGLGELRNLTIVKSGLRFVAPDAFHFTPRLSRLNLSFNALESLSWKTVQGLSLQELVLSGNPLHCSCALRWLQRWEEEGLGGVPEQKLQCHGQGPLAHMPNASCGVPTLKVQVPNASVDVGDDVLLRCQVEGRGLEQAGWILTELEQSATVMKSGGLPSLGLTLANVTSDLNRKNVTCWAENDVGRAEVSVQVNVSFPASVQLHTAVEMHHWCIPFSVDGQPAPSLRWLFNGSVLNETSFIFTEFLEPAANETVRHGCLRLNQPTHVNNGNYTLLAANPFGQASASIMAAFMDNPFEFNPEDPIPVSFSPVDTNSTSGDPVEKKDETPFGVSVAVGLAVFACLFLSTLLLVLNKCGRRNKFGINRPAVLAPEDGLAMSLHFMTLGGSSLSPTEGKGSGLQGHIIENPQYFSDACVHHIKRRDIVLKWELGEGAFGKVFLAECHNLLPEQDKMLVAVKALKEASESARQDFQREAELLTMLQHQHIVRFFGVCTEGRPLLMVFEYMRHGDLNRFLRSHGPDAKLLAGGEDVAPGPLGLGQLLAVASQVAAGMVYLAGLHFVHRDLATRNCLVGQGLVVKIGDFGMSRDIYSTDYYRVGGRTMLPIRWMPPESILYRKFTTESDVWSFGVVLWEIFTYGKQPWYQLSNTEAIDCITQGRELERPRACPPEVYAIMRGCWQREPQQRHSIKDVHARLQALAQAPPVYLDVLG

Structure (SMILES) | residual activity [1] | residual activity [2] | residual activity [3] | residual activity [4] | residual activity [5] | residual activity [6] | residual activity [7] | residual activity [8] | residual activity [9] | residual activity [10] | residual activity [11] | residual activity [12] | residual activity [13] | residual activity [14] | residual activity [15] | residual activity [16] | residual activity [17] | residual activity [18] | residual activity [19] | residual activity [20]
COc1ccc(CNC(=O)Nc2ncc([N+](=O)[O-])s2)cc1 | 102% | 110% | 67% | 74% | – | – | – | – | – | – | – | – | – | – | – | – | – | – | – | –
O=C1NC(=O)C(c2cn(CCCn3ccnc3)c3ccccc23)=C1Nc1ccccc1 | – | 18% | – | – | 55% | 32% | 1% | 9% | 44% | – | – | – | – | – | – | – | – | – | – | –
Nc1nccc(-c2c(-c3ccc(F)cc3)ncn2C2CCNCC2)n1 | – | 61% | 83% | 64% | – | – | 100% | 74% | 118% | 77% | – | – | – | – | – | – | – | – | – | –
O=C(c1cc2cc(O)ccc2[nH]1)c1cc2cc(O)ccc2[nH]1 | 58% | -12% | 64% | 22% | 67% | 75% | 13% | 1% | 56% | 21% | 56% | 65% | 82% | 38% | 73% | 22% | 72% (inactive) | 37% | 83% (inactive) | –
Nc1ncnc2[nH]nc(Nc3ccc(F)cc3)c12 | 82% | – | 66% | 18% | 104% | 79% | 78% | 40% | 123% | 21% | – | – | 120% | 95% | 97% | 74% | 97% (inactive) | 81% | 101% (inactive) | 108%
Nc1nc(Nc2ccc(S(N)(=O)=O)cc2)nn1C(=O)c1c(F)cccc1F | 82% | 5% | – | 41% | 36% | 0% | 41% | 5% | 54% | 34% | – | 76% | – | 39% | 46% | 9% | 97% (inactive) | 69% | 96% (inactive) | –
O=S(=O)(c1cccc2cnccc12)N1CCCNCC1 | – | – | – | – | – | – | – | – | 83% | – | – | – | – | – | – | – | – | – | – | –
O=C1Nc2ccccc2/C1=C\c1c(Cl)[nH]c2ccccc12 | – | 57% | 83% | 74% | – | 47% | 85% | 34% | 87% | – | – | 78% | – | – | – | – | 76% (inactive) | 28% | – | 81%
COc1ccc(-c2cnc3c(-c4ccsc4)cnn3c2)cc1 | – | 73% | 70% | 83% | – | – | 76% | 88% | 66% | – | 96% | – | 99% | 96% | 96% | 90% | – | – | – | 98%

Source: ChEMBL document CHEMBL2218924, “A broad activity screen in support of a chemogenomic map for kinase signalling research and drug discovery” (Biochem J, 2013)
